# Values without a mark were called inactive. Results filed as inconclusive are left out. This is one part of the list. A call without a number means that no potency is given here. The source made the active and inactive calls. Unless noted, calls follow the shape of the dose curve; as a rule, active = well fitted curve in the direction sought with a large enough effect; inconclusive = small, poorly fitted or top-dose-only effect, or another doubt; inactive = no such curve, though single readings can be large; an effect the other way counts as inactive or inconclusive.
# What was measured:
# [1] = molecular target: Peroxisome proliferator-activated receptor delta (Homo sapiens) (UniProt Q03181); assay: qHTS assay for small molecule agonists of peroxisome proliferator-activated receptor delta signaling (AID 588534; calls by dose curve)
# Outline: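 Agonist-mode beta-lactamase reporter readout (CCF4 dye, 2 h at RT) after 18 h at 37 °C exposure to a titration; Hill-equation fitting gave EC50 and maximal response.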
# [2] = qHTS assay for small molecule agonists of the antioxidant response element (ARE) signaling pathway (AID 651741; active = well fitted activation curve with a large enough effect in the signal ratio; the % refers to the signal ratio; also: potency is read from the fitted curve at half-maximal effect)
# Outline: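 Reporter: beta-lactamase under ARE, stably in HepG2. Exposure: 16 h, 37 C, compounds delivered in DMSO by pin tool after 5 h cell preincubation. Readout: FRET substrate fluorescence after 2 h at RT.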
# [3] = molecular target: Cytochrome P450 3A4 (Homo sapiens) (UniProt P08684); assay: qHTS Assay for Activators of Cytochrome P450 3A4 (AID 885); also: nearly all actives have a fitted effect of over 65% in size
# Outline: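 CYP3A4 activity: Luciferin-PPXE O-dealkylation, 25uM substrate, 200mM KPO4, RT throughout. Read-out is luciferase luminescence; higher values reflect activation.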
# [4] = qHTS assay for small molecule disruptors of the mitochondrial membrane potential - 5 hr assay (AID 651755; calls by dose curve; also: potency is read from the fitted curve at half-maximal effect; nearly all actives have a fitted effect of over 40% in size)
# Outline: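 Seed HepG2 overnight, add compound, incubate 5 hr at 37C and 5% CO2, stain 30 min with Mito-MPS, then measure monomer (490/535 nm) and aggregate (540/590 nm) fluorescence.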
# [5] = molecular target: Nuclear receptor ROR-gamma (Homo sapiens) (UniProt P51449); assay: qHTS assay for small molecule antagonists of the retinoid-related orphan receptor gamma (ROR-gamma) signaling pathway (AID 651802);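 also: CHO cells with doxycycline-induced ROR-gamma expression; luciferase reporter luminescence driven by ROR response element; series mostly up to about 92 µM; nearly all actives have a fitted effect of over 60% in size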
# Outline: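 Luminescence (One-Glo, 30 min RT) measured 16 h after compound addition and doxycycline induction at 37C. Reporter: RORE-luciferase under TET-inducible ROR-gamma in CHO cells.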
# [6] = qHTS assay for environmental chemicals that activate the Aryl hydrocarbon Receptor (AhR) signaling pathway (AID 651777); settings: 1A2-DRE human hepatoma cells, luciferase, 24 h; activation: hits give high values; also: potency is read from the fitted curve at half-maximal effect; nearly all actives have a fitted effect of over 15% in size
# Outline: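 Measured luciferase activity, read 30 min after One-Glo addition at room temperature, from human hepatoma cells bearing a dioxin response element–CYP1A2 promoter reporter and exposed to compound for 24 hr at 37 C.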
# [7] = molecular target: Cytochrome P450 3A4 (Homo sapiens) (UniProt P08684); assay: qHTS Assay for Inhibitors and Substrates of Cytochrome P450 3A4 (AID 884); also: potency is read from the fitted curve at half-maximal effect; nearly all actives have a fitted effect of over 50% in size
# Outline: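 Luminescent readout of luciferin produced by CYP3A4 (20 nM) dealkylation of Luciferin-PPXE, 25 uM (its KM). NADPH-driven reaction ran 60 min at RT after 10 min compound preincubation; data scaled to 57 uM ketoconazole as 100% inhibition.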
# [8] = MultiTox-Fluor Cytotoxicity Assay - LYMP1-002 - Dead Cells (AID 960); also: potency is read from the fitted curve at half-maximal effect; nearly all actives have a fitted effect of over 60% in size
# Outline: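 Dead-cell fluorescence (Ex/Em 485/520) after 16 h compound exposure at 37 C of LYMP1-002 lymphoblastoid cells in complete medium; AC50 by Hill equation, with data scaled between DMSO and 15 uM tetraoctylammonium bromide.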
# [9] = molecular target: Vitamin D3 receptor (Homo sapiens) (UniProt P11473); assay: qHTS assay for small molecule antagonists of vitamin D receptor signaling (AID 588541; calls by dose curve;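 also: receptor activated by calcitriol during compound treatment; series mostly up to about 77 µM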)
# Outline: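 VDR-UAS-bla HEK293T cells (2000/well, 2% charcoal-stripped FBS) were treated with titrated compounds plus 1-alpha,25-dihydroxyvitamin D3 (50 nM or 3 nM final) for 16 h at 37 C. CCF4 beta-lactamase fluorescence was read; Hill fits gave IC50.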
# [10] = molecular target: Nuclear receptor subfamily 1 group I member 2 (Rattus norvegicus) (UniProt Q9R1A7); assay: qHTS assay for small molecule activators of the rat pregnane X receptor (rPXR) signaling pathway (AID 651751; call rule not given here); settings: rPXR reporter cells, luciferase (One-Glo), 24 h
# [11] = molecular target: Thyroid hormone receptor beta (Homo sapiens) (UniProt P10828); assay: qHTS assay for small molecule antagonists of thyroid hormone receptor beta signaling (AID 588547; active = well fitted inhibition curve with a large enough effect in the signal ratio, with a control signal flat, not every such curve was filed as active; the % refers to the signal ratio;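 also: cells stimulated with 0.4 nM T3 agonist during compound exposure; series mostly up to about 77 µM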); settings: TR-UAS-bla HEK293, beta-lactamase ratio, antagonist mode, 18 h
# Outline: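 TR-UAS-bla GripTite HEK293 cells in 2% charcoal/dextran FBS medium were preincubated 4 h at 37 C, given compound (0.59 nM to 92 uM) plus 0.4 nM T3 (final) for 18 h, then CCF4 for 2 h at RT; Hill fit gave IC50.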
# [12] = molecular target: Voltage-gated inwardly rectifying potassium channel KCNH2 (Homo sapiens) (UniProt Q12809); assay: qHTS Assay for Small Molecule Inhibitors of the Human hERG Channel Activity (AID 588834);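 also: potency is read from the fitted curve at half-maximal effect; lower thallium flux fluorescence means stronger hERG block; nearly all actives have a fitted effect of over 50% in size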
# Outline: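 Thallium serves as surrogate for K+ influx through BacMam-delivered hERG in U2OS cells. Compounds are added for about 10 minutes after dye loading; stimulation buffer then starts flux, monitored kinetically on FDSS.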
# [13] = molecular target: Vitamin D3 receptor (Homo sapiens) (UniProt P11473); assay: qHTS for Inhibitors of the vitamin D receptor (VDR): Hit Validation using a Fluorescein Assay (AID 602200); settings: VDR-coactivator binding, fluorescein fluorescence polarization; also: potency is read from the fitted curve at half-maximal effect
# Outline: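 Fluorescence polarization (Ex 495 nm/Em 520 nm) read after 2 h at room temperature, reporting disruption of binding between 1.5 uM VDR-LBD, liganded by 5 uM LG19078, and 5 nM fluorescein-labelled SRC2-3 coactivator peptide (final concentrations).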
# [14] = molecular target: Flap endonuclease 1 (Homo sapiens) (UniProt P39748); assay: qHTS Assay for the Inhibitors of FEN1: Confirmatory Assay for Cherry-picked Compounds (AID 720498); settings: FEN1 flap cleavage, TAMRA/BHQ2 fluorogenic DNA substrate; also: potency is read from the fitted curve at half-maximal effect; nearly all actives have a fitted effect of over 60% in size
# Outline: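 Human FEN1 (10 nM reagent) was preincubated with compounds for 15 min at room temperature, then 50 nM final double-flap DNA substrate (5'-TAMRA flap, BHQ-2 quencher strand) was added. Fluorescence (ex 525/em 598 nm) was read at 0 and 15 min.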
# [15] = molecular target: DNA polymerase eta (Homo sapiens) (UniProt Q9Y253); assay: qHTS for Inhibitors of Polymerase Eta: Confirmatory Assay for Cherry-picked Compounds (AID 720502); settings: Pol eta primer extension, TAMRA/BHQ fluorescence, 10 min; also: potency is read from the fitted curve at half-maximal effect
# Outline: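 Quenched-fluorescence replication assay: 10 nM Pol eta, 50 nM substrate final, 15 min compound preincubation at room temperature, 10 min kinetic reaction read at 525/598 nm.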
# [16] = qHTS for Inhibitors of the vitamin D receptor (VDR): Hit Validation using a Cytotoxicity Assay (AID 602204); also: nearly all actives have a fitted effect of over 75% in size
# Outline: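 Cytotoxicity is flagged by loss of ATP-dependent luminescence in cells treated 18 h with compound. Seeding density was 20,000 cells per well with 4 h pre-incubation; detection took 30 min.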
# [17] = molecular target: Bifunctional 3'-5' exonuclease/ATP-dependent helicase WRN (Homo sapiens) (UniProt Q14191); assay: qHTS for Inhibitors of WRN Helicase: Confirmatory Assay for Cherry-picked Compounds. (AID 720497); also: series mostly up to about 57 µM; nearly all actives have a fitted effect of over 65% in size
# Outline: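 WRN (20 nM) was preincubated 15 min at RT with compound, then started with 100 nM forked duplex oligonucleotide and 2 mM ATP. Unwinding was read kinetically by red fluorescence (ex 525/em 598 nm), normalized to enzyme-free and uninhibited controls.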
# [18] = qHTS for Inhibitors of WRN Helicase: Thiazole Orange DNA Binding Counterscreen (AID 720499);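 also: drop in dye fluorescence marks compound binding to DNA; nearly all actives have a fitted effect of over 60% in size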
# Outline: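 Counterscreen to remove nonspecific DNA binders from WRN helicase hits. Compounds were incubated 15 min at room temperature with 50 nM DNA and 100 nM ThO, then fluorescence was recorded (480 nm excitation, 530 nm emission).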
# [19] = molecular target: RecQ-like DNA helicase BLM (Homo sapiens) (UniProt P54132); assay: qHTS for Inhibitors of WRN Helicase: BLM Helicase Counterscreen for WRN Inhibitors (AID 720503); also: nearly all actives have a fitted effect of over 60% in size
# Outline: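 BLM (1 nM) was preincubated with compounds for 15 min at room temperature in Tris-HCl pH 8.0, 50 mM NaCl, 2 mM MgCl2 buffer. Unwinding started with 100 nM DNA and 2 mM ATP (final); red fluorescence was read twice, 15 min apart.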
# Peroxisome proliferator-activated receptor delta (Homo sapiens), sequence (Q03181 whole entry, looked up): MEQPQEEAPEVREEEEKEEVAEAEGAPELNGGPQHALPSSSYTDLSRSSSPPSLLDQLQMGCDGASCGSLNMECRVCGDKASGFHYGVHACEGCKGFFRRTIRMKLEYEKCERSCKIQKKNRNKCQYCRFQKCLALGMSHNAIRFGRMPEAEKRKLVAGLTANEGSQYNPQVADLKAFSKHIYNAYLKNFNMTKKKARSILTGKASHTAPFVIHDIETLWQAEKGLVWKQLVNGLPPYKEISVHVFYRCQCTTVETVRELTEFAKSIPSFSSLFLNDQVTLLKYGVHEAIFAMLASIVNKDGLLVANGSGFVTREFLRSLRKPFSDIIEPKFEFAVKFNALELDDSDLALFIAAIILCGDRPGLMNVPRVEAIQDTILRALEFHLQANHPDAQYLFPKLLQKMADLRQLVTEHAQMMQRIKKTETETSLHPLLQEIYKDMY
# Vitamin D3 receptor (Homo sapiens), sequence (P11473 whole entry, looked up, the tested form may be a part): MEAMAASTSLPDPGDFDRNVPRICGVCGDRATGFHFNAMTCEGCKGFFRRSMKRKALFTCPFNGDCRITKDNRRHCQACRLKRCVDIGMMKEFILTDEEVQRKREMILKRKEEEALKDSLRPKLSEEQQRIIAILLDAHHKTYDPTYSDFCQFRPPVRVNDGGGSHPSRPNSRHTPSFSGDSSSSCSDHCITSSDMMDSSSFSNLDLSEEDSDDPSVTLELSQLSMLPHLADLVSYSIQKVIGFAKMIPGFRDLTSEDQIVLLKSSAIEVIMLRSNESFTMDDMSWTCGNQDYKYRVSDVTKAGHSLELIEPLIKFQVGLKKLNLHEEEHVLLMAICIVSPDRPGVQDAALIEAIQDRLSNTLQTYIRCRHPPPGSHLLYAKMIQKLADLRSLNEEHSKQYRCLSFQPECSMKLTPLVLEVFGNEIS
# Cytochrome P450 3A4 (Homo sapiens), sequence (P08684 whole entry, looked up): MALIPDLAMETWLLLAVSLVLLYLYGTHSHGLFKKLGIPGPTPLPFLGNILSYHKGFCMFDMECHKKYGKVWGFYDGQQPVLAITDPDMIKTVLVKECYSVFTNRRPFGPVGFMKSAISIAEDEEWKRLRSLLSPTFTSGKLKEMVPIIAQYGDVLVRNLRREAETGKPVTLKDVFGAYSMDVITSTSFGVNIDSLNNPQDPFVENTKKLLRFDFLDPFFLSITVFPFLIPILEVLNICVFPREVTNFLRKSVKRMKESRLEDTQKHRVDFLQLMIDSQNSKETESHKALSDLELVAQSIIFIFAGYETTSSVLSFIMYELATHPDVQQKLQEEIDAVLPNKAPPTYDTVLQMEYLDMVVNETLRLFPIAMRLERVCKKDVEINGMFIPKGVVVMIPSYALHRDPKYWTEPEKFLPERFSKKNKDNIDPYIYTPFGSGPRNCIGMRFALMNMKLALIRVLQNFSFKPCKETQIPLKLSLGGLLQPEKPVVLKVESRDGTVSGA
# Thyroid hormone receptor beta (Homo sapiens), sequence (P10828 whole entry, looked up): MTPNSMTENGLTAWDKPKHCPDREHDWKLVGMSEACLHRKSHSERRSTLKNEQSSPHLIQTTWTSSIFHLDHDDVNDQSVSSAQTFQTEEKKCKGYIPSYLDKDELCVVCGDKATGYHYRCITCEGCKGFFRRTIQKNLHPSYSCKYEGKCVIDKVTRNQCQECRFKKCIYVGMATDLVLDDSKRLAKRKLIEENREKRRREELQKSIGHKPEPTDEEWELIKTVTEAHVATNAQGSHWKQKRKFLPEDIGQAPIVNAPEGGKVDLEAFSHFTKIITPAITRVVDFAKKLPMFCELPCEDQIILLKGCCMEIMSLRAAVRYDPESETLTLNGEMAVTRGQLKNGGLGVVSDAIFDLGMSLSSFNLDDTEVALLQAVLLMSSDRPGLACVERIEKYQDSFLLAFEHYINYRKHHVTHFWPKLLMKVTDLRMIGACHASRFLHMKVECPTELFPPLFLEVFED
# RecQ-like DNA helicase BLM (Homo sapiens), sequence (P54132 whole entry, looked up): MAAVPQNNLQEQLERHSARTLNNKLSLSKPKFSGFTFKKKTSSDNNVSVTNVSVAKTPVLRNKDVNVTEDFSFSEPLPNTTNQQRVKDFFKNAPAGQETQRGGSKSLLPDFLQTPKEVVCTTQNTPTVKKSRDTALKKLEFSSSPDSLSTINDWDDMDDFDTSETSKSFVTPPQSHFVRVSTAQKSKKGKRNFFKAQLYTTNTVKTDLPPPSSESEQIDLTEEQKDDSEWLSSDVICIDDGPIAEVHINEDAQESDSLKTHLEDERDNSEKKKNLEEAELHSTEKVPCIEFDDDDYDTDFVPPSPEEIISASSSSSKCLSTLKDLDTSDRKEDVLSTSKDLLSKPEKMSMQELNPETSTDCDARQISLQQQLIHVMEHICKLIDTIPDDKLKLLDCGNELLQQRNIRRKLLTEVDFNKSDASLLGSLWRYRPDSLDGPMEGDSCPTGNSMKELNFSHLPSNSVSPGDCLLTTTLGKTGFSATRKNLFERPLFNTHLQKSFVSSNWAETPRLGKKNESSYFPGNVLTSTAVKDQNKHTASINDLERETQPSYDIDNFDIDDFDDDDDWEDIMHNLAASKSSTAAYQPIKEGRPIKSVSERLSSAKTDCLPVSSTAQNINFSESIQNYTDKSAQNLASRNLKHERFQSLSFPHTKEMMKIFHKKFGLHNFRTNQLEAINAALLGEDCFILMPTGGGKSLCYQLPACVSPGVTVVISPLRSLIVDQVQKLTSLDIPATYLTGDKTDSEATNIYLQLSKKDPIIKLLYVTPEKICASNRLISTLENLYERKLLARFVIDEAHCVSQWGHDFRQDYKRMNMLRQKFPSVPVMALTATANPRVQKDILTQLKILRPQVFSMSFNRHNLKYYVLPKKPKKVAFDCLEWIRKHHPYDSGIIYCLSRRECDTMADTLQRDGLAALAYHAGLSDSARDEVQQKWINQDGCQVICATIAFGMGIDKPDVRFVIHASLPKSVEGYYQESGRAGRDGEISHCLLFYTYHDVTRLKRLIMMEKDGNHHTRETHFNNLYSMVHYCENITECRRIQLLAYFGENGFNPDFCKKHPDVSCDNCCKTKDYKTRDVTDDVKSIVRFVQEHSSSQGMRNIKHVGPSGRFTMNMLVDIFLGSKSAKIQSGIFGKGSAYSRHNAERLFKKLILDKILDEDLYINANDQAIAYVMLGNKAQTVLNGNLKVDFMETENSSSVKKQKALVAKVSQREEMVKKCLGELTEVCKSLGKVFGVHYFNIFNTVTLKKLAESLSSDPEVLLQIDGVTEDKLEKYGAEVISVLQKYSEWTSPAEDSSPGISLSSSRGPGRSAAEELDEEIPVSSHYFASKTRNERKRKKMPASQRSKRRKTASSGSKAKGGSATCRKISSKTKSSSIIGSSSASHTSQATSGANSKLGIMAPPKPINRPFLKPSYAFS
# Voltage-gated inwardly rectifying potassium channel KCNH2 (Homo sapiens), sequence (Q12809 whole entry, looked up): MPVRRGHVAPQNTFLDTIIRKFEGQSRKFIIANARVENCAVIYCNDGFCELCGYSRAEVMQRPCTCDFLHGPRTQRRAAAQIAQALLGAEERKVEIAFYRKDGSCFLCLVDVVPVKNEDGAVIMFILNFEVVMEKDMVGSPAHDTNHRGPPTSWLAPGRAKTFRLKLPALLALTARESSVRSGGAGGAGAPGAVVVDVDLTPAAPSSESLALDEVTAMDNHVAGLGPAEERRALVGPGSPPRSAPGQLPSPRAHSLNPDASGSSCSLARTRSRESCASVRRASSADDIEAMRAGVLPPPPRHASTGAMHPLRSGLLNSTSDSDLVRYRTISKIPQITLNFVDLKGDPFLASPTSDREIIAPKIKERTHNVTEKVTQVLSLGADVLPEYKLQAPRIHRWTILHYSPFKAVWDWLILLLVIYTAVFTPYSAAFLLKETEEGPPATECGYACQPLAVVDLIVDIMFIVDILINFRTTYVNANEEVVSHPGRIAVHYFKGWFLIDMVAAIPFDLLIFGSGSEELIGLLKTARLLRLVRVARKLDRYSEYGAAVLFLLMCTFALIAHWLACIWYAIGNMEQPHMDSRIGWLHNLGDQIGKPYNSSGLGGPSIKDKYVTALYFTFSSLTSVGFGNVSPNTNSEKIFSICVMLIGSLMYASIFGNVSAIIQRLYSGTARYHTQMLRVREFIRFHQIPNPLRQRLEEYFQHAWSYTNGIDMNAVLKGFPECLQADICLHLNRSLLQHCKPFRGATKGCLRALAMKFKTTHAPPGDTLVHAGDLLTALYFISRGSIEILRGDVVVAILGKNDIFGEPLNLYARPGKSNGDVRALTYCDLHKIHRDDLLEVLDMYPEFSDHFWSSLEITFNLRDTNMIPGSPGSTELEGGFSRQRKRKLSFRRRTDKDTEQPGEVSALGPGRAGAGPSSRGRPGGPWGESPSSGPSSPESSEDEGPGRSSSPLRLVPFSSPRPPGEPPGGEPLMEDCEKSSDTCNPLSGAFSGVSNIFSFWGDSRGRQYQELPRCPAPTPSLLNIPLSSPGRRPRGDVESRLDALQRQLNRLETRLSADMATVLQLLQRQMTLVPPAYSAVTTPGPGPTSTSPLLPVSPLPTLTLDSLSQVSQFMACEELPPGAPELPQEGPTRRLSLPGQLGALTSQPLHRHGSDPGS
# Nuclear receptor ROR-gamma (Homo sapiens), sequence (P51449 whole entry, looked up): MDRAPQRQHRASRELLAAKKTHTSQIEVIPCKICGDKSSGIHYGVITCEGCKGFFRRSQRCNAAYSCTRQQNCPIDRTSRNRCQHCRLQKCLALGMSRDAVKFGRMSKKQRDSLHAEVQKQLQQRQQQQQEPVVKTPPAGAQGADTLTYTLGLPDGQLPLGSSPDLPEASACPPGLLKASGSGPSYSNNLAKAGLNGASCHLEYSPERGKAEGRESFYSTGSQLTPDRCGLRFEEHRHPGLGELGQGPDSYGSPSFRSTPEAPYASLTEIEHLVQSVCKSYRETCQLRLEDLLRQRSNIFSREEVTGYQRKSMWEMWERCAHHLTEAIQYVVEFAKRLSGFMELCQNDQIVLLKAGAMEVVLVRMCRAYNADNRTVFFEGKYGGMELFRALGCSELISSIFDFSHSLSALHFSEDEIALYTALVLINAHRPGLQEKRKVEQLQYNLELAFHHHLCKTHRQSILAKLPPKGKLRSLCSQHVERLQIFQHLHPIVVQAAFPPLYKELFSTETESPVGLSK
smiles,measurement,setting,value
CCCCOCCOCCOC(C)=O,outcome,[1],inactive
CCCCNCC,outcome,[1],inactive
O=C1OC(=O)c2cc([N+](=O)[O-])ccc21,outcome,[1],inactive
COS(C)(=O)=O,outcome,[1],inactive
same,Potency,[2],42.2 µM (active)
Cc1c(N)cccc1N,Potency,[3],inactive
same,outcome,[1],inactive
same,Potency,[4],37.6 µM (active)
same,Potency,[5],inactive
ClCCl,outcome,[1],inactive
CCC=O,outcome,[1],inactive
C=CCCC,outcome,[1],inactive
same,Potency,[2],66.8 µM (active)
same,Potency,[6],22.4 µM (active)
Cc1cccc(Br)c1,outcome,[1],inactive
C=CCn1c(=O)n(CC=C)c(=O)n(CC=C)c1=O,Potency,[7],10 µM (active)
O=C1c2c(O)ccc([N+](=O)[O-])c2C(=O)c2c([N+](=O)[O-])ccc(O)c21,Potency,[7],7.94 µM (active)
COc1ccc(N=[N+]([O-])c2ccc(OC)cc2)cc1,Potency,[8],25.1 µM (active)
ClC1=C(Cl)[C@]2(Cl)[C@H]3[C@H]([C@@H]4C=C[C@H]3C4)[C@]1(Cl)C2(Cl)Cl,Potency,[9],inactive
same,max response,[10],7.41%
CC(C1CC1)C(O)(Cn1cncn1)c1ccc(Cl)cc1 (configuration not stated),Potency,[9],inactive
same,activity change % (negative = inhibition),[11],-18.1%
CC(C)NC(=O)N1CC(=O)N(c2cc(Cl)cc(Cl)c2)C1=O,activity change % (negative = inhibition),[11],4.77%
c1ccc2c(c1)Oc1ccccc1S2,Potency,[12],28.2 µM (active)
O=C1NC(=O)N(c2ccccc2)C(=O)/C1=C/c1ccc([N+](=O)[O-])s1,Potency,[13],20 µM (active)
same,Potency,[14],19 µM (active)
same,Potency,[15],30.1 µM (active)
Cc1ccnc(-n2c(C)cc(/C=C3\C(=O)NC(=S)N(C)C3=O)c2C)c1,outcome,[16],inactive
O=C(O)CCn1cc(C=C2C(=O)NC(=S)NC2=O)c(-c2cccc(Br)c2)n1,outcome,[16],inactive
same,outcome,[17],inactive
same,outcome,[18],inactive
same,outcome,[19],inactive
